Laboratory results reported in PubChem BioAssay (NCI).
Compounds without any hit were thinned out: in the full panel of roughly 83,000, 20% have a hit.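 Assay: single dose, 48 h. Readout: percent growth (0 = no net growth; negative = cell death). Active: <10.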 Active and inactive are the calls of the source.

Each compound was assayed on HL-60(TB) leukemia (assay: NCI-60 one-dose screen, 48 h (100 = growth as untreated, 0 = no growth, -100 = all killed)). Conditions: 10 µM unless noted.
For `Cc1cc(NC(=O)c2cnc(N3CCN(CCOCCOCCOCCOCCC(=O)N[C@H](C(=O)N4C[C@H](O)C[C@H]4C(=O)N[C@@H](C)c4ccc(-c5scnc5C)cc4)C(C)(C)C)CC3)cn2)c2ncccc2c1`, the growth was -21.1% (active). In the case of `Nc1c(C(=O)Nc2cccc3ncccc23)sc2nc3c(cc12)CN(Cc1ccccc1)CC3`, the growth is reported as 48.6% (inactive). For `O=C(NC1CCCCCC1)c1ccc2c(=O)n3c(nc2c1)CCCCC3`, the growth was 144% (inactive). `CC(=O)O[C@@]12CO[C@@H]1C[C@H](O)[C@@]1(C)C(=O)[C@H](O)C3=C(C)[C@@H](OC(=O)[C@H](O)[C@@H](NC(=O)OC(C)(C)C)c4ccccc4)C[C@@](O)([C@@H](OC(=O)c4ccccc4)C12)C3(C)C` (stereo not given in full) was tested, and the growth was -12.9% (active). For `O=C1NC(=O)/C(=C\c2ccco2)S1`, the growth was 74.2% (inactive). `CCCCN(Cc1ccc(C(=O)NO)cc1)C(=O)Nc1ccc(OCCCCCCCCCn2cc(CCCCC(=O)N[C@H](C(=O)N3C[C@H](O)C[C@H]3C(=O)NCc3ccc(-c4scnc4C)cc3)C(C)(C)C)nn2)cc1` was tested, and the growth was 21.6% (inactive). `C=C1C(=O)O[C@H]2[C@H]1CC/C(C(=O)Nc1ccc(OC)c(C(N)=O)c1O)=C\CC[C@@]1(C)O[C@@H]21` was tested, and the growth was 0.316% (active). With `O=C(NC1=CC(=O)c2ccccc2C1=O)c1ccccc1` the growth was -30.8% (active). In the case of `CCOC(=O)CCCC(=O)OCC`, the growth is reported as 102% (inactive). In the case of `COc1ccc(N=C2NN=C(c3c[nH]c4ccccc34)CS2)cc1OC`, the growth is reported as 47% (inactive). In the case of `O=C(CNC(=O)c1cccc2ccccc12)Nc1ccccc1Cc1ccccc1`, the growth is reported as -15.9% [5 µM] (active). For `COc1ccc2[nH]cc(-c3nonc3-c3c[nH]c4ccc(Br)cc34)c2c1`, the growth was 76.1% (inactive). In the case of `COc1ccc(-c2cc(-c3cn(-c4cccc(Cl)c4)nc3-c3ccc(OC)cc3)on2)cc1`, the growth is reported as 93.6% (inactive). `CCCOC(=O)N[C@H]1CCc2cc(OC)c(OC)c(OC)c2-c2ccc(SC)c(=O)cc21` was tested, and the growth was -39.7% (active). For `CCOC(=O)c1noc2c1CCc1c-2cn(Cc2ccc(OC)cc2)c1-c1cc(OC)c(OC)c(OC)c1`, the growth was -25.5% (active). `CC(=O)n1c(-c2ccc(Cl)c(Cl)c2)cn(-c2ccc(Cl)cc2)c1=O` was tested, and the growth was 64.8% (inactive). For `O=C1/C(=C\c2ccccc2)CN(C(=O)c2ccccc2)C/C1=C\c1ccccc1`, the growth was 29.6% (inactive). For `CC(O)/C=C/C=C/C(O)CC/C=C/C(=O)NCC(C)(C)O` (stereo not given), the growth was 81.1% (inactive). With `Nc1ccc2c(c1)C1(CCC2)NC(=O)NC1=O` (stereo not given) the growth was 93.1% (inactive). For `COc1ccc2[nH]c(-c3ccc(Cl)cc3)cc(=O)c2c1`, the growth was 75.7% (inactive). `COC(=O)c1cc2oc(/C=N\NC(=O)c3cc4oc(C)c(C)c4[nH]3)cc2[nH]1` was tested, and the growth was 103% (inactive). For `C=C(C)[C@@H]1CC[C@]2(CO)CC[C@]3(C)[C@H](CC[C@@H]4[C@@]5(C)CC[C@H](O)C(C)(C)[C@@H]5CC[C@]43C)[C@@H]12`, the growth was 66.4% (inactive). In the case of `CCOC(=O)c1cc(C(=O)c2ccc(O)c(O)c2)n2ccc(-c3ccn4c(C(=O)c5ccc(O)c(O)c5)cc(C(=O)OCC)c4c3)cc12`, the growth is reported as 73.8% (inactive). For `O=c1n(C2OC(CO)C(O)C2O)ccc2nccn12` (stereo not given), the growth was 101% (inactive). In the case of `COc1ccc(/C=C(/c2ccccc2)[N+](=O)[O-])c(OC)c1`, the growth is reported as 0.521% (active). With `CCC(C)C(N)C(=O)NNc1n[nH]c(=S)n1N` (stereo not given) the growth was 100% (inactive). With `O=C(Nc1ccc(Oc2cccc(F)c2)c(Cl)c1)c1cnccn1` the growth was 3.12% (active). With `COc1ccc(/C=C/C(=O)c2ccc([N+](=O)[O-])cc2)cc1` the growth was 82% (inactive). For `COc1ccc(OC)c(Cn2cc3c(c2)-c2oncc2CC3)c1`, the growth was 13.7% (inactive). In the case of `O=C(Nc1ccc(NC(=O)c2cc(=O)[nH]c3ccccc23)cc1)Nc1cccc(C(F)(F)F)c1`, the growth is reported as 99.8% (inactive). In the case of `c1ccc(-c2cn3c(ccc4ccccc43)n2)cc1`, the growth is reported as 24.4% (inactive). With `O=C1c2cccc3cccc(c23)C(=O)N1Nc1nc(N2CCOCC2)nc(N2CCN(c3ccccc3)CC2)n1` the growth was 56.3% (inactive). In the case of `COc1cc(C2CC(c3ccc(Cl)cc3)=NN2C(C)=O)ccc1Oc1nc2c(c(=O)n(C)c(=O)n2C)n1C` (stereo not given), the growth is reported as 94.2% (inactive). `COc1ccc(C(=O)Nc2nc(-c3ccc(Cl)cc3)cs2)cc1` was tested, and the growth was 105% (inactive). In the case of `CN(C)c1ccc(NC(=O)c2ccc(/C=C/C(=O)c3ncc[nH]3)cc2)cc1`, the growth is reported as 17.5% (inactive).
